# Source: ChEMBL document CHEMBL3988442, “University of Dundee, Small-Polar-MMV Screening Library” (2021)
# Among all 48,000 compounds or so, about 13,000 (27%) showed an effect of 50% or more. The list shows a part of the results.
# Test system: Wolbachia pipientis
# Experiment: Anti-Wolbachia Cell-Based Screen
# Assay type: functional
# Design: scale not given: in the data most compounds retested in dose-response had high values
# Settings: 5 µM
row,SMILES,Percent Effect
1,C[C@@H]1CN2C[C@H](O)CC2CN1Cc1ccncc1 (stereo not given in full),148.8%
2,Cc1ccc2c(n1)N(CC1CC1)CCN(S(=O)(=O)C1CC1)C2.O=C(O)C(F)(F)F,2.676%
3,O=C(O)C(F)(F)F.O=C(O)C(F)(F)F.O=C(O)C(F)(F)F.O=C(O)C(F)(F)F.c1cc(CN2C[C@@H]3OCCN(CCN4CCCC4)[C@@H]3C2)ccn1,0.06106%
4,CC[C@H]1CN2CC[C@H]1C[C@@H]2CNCc1cccc(C#N)c1,6.24%
5,Cc1nc(COC[C@H]2CC[C@H]3NCC[C@H]3O2)cs1.Cl.Cl,-19.37%
6,Cn1ncc2c(N3CCCC4(CCNC4)C3)nc(C(C)(C)C)nc21 (stereo not given),8.536%
7,CCCN1CCC(c2nc3ccc(C)cn3n2)CC1.O=C(O)C(F)(F)F,104.2%
8,CC[C@H]1CN2CC[C@H]1C[C@@H]2CNC(=O)Nc1cccc(C(F)(F)F)c1,-2.454%
9,COCCNC(=O)[C@H]1CN2CCC1C[C@@H]2Cn1cc(C(C)(C)C)nn1 (stereo not given in full),-20.26%
10,CNC(=O)c1cn(C(C)(C)C)c2ncccc12,127%
11,Cc1ccc(F)cc1CC(=O)N(CCN1CCOCC1)Cc1ccco1,-4.12%
12,O=C(O)C(F)(F)F.O=C1[C@H]2CN(Cc3cccs3)C[C@H]2CN1c1cncnc1,0.1136%
13,COc1cccc(CC(C)NC(=O)NCCNC(C)=O)c1 (stereo not given),-2.176%
14,Cc1cccc(C)c1NC(=O)CNC(C)Cc1ccsc1 (stereo not given),-3.648%
15,COCC1CC2(CCN(c3ccc(C)nn3)CC2)CN1C(C)C.O=C(O)C(F)(F)F (stereo not given),99.94%
16,CC(C)(O)c1cn(C[C@H]2C[C@@H]3CCN2C[C@@H]3C(=O)N2CCOCC2)nn1,-10.14%
17,COc1cccc([C@@H]2CCN(Cc3ccc4ccccc4n3)C[C@H]2O)c1,-2.697%
18,Cc1ccc(N2CCC3(CCCN3Cc3ccn(C)n3)CC2)nn1.O=C(O)C(F)(F)F,10.32%
19,Cl.Cl.c1ccc(CN2CCOC3CNCC[C@H]32)cc1 (stereo not given in full),-10.82%
20,CCc1nc(CC(=O)N2CCCC2CN2CCCC2)cs1 (stereo not given),-9.906%
21,O=C(O)C(F)(F)F.O=C(O)C(F)(F)F.c1cncc(COCC2CC[C@H]3[C@H]2OCCN3Cc2ccoc2)c1 (stereo not given in full),109.4%
22,C[C@@H]1CN(Cc2cccnc2)C[C@]1(C)O,104.9%
23,O=C(O)C(F)(F)F.O=C([C@@H]1C[C@@H]2CCN(Cc3ccccn3)C[C@H]2O1)N1CCCO1,-15.19%
24,Fc1ccccc1CN1CCCC2(CCN(c3ncccn3)C2)C1 (stereo not given),-4.552%
25,Cc1cccc(CN2C(=O)C[C@H]3[C@@H]2CCN3Cc2cccs2)n1.O=C(O)C(F)(F)F.O=C(O)C(F)(F)F,4.955%
26,COCCN1CCN(S(=O)(=O)C2CC2)Cc2ccc(C)nc21.O=C(O)C(F)(F)F,0.9634%
27,COc1ccc(Cl)cc1CC(=O)N1CCN(CC(C)(C)O)CC1,104.9%
28,O=C(O)C(F)(F)F.O=C(O)C(F)(F)F.c1ccc(CO[C@@H]2C[C@H]3CN(c4ncccn4)CCN3C2)nc1,-5.237%

row,SMILES,Percent Effect
1,O=C1CO[C@@H]2CNC[C@H]2N1CC1CC1,-15.76%
2,CN(C)C(=O)[C@@H]1CC[C@@H]2[C@@H](CCN2Cc2ccccn2)O1.O=C(O)C(F)(F)F.O=C(O)C(F)(F)F,-15.27%
3,O=C(O)CC(O)(CC(=O)O)C(=O)O.O[C@@]1(c2ccccn2)CC[C@H]2CN(Cc3ccccn3)C[C@H]21,115.3%
4,CC(Cc1ccccn1)N(C)Cc1ccc2c(c1)CCO2 (stereo not given),27.39%
5,COc1cc(N2C[C@H]3CCN(CCN4CCCC4)C[C@H]3C2)ncn1.O=C(O)C(F)(F)F.O=C(O)C(F)(F)F,-9.875%
6,Cc1noc(C)c1CN1CC[C@H]2O[C@@H](C(=O)N3CCCC3)CC[C@H]21.O=C(O)C(F)(F)F,9.45%
7,O=C(C1CCC1)N1CCC2(CC1)CNCCO2,-23.25%
8,CN(C)CCN1C(=O)C2(CCN(CC3CC3)CC2)c2ccccc21.O=C(O)C(F)(F)F.O=C(O)C(F)(F)F,113.1%
9,CC(C)N1CCC2(CC1)C(=O)N(c1cccnc1)c1c(F)cccc12.Cl,-0.101%
10,O=C(Cc1cnc(-c2c(Cl)cccc2Cl)s1)N1CCC2(CC1)OCCO2,110.5%
11,Cc1ccc(N2CCC3(CN(CCO)CCC3(F)F)C2)nn1.O=C(O)C(F)(F)F (stereo not given),100.9%
12,Cc1cccc(CN2C(=O)CCC23CCNCC3)n1.O=C(O)C(F)(F)F.O=C(O)C(F)(F)F,115.6%
13,CCCn1cc(C(=O)NCCS(N)(=O)=O)c2ccccc21,15.61%
14,Cc1cnc(N2CCC3(CC2)COCCN(C(C)C)C3)nc1.O=C(O)C(F)(F)F,7.175%
15,CCN1CCN(C(=O)Cc2ccc(S(=O)(=O)C(F)F)cc2)CC1,-2.606%
16,CCOCCNC1(c2ccc(Cl)cc2)CCOCC1,-4.765%
17,O=C(O)C(F)(F)F.c1cnc(N2CCOC3(COCCN(Cc4cc[nH]n4)C3)C2)nc1 (stereo not given),-4.382%
18,c1c[nH]c2nc(C3CCCNC3)nc-2c1 (stereo not given),109%
19,O=C(O)C(F)(F)F.O=C(c1ccncc1F)N1C[C@@H]2OCCN(CC3CC3)[C@@H]2C1,-13.64%
20,CS(=O)(=O)N1CCC(C(=O)N2CCC3(CC2)OCCCO3)CC1,6.012%
21,CCOCC(O)CN1CCN(C(=O)Cc2ccccc2Cl)CC1 (stereo not given),-8.97%
22,CCN1C[C@@H]2CN(Cc3cccs3)C[C@@H]2C1=O.O=C(O)C(F)(F)F,-3.908%
23,Cc1nn(C)c2ncc(S(=O)(=O)N3CCCN4CCCC4C3)cc12 (stereo not given),-8.04%
24,COc1ccc(CC(C)Nc2cccc(F)c2)cc1 (stereo not given),103.5%
25,COc1cccc(CCNCc2c(C)nn(C)c2N(C)C)c1,-6.952%
26,CN1CCC(c2cncc(N(C)C)n2)CC1,94.73%
27,COc1ccc(C2SCC(=O)Nc3ccsc32)cc1 (stereo not given),24.55%
